FMDV antiviral: High Throughput Screening for Foot and Mouth Disease Virus Antivirals; actives 1.2% (n = 410,000); AID 1159524, 2015; FMDV antiviral cell-based qHTS; Potency, µM (series often up to 57.9 µM), actives largely listed as inhibitors; calls by dose curve; tested in HEK293T cells; further: read-out not given here; nearly all actives have a fitted effect of over 45% in size
LASV entry inh: qHTS for Inhibitors of binding or entry into cells for Lassa Virus; Lassa virus pseudotype entry inhibition, cell reporter; AID 540256, 2011; actives 1.2% (n = 300,000); Potency, µM (series often up to 37.9 µM), usual class: inhibitors; calls by dose curve; tested in HEK293 cells; further: nearly all actives have a fitted effect of over 50% in size
VACV mCherry inh: qHTS for Stage-Specific Inhibitors of Vaccinia Orthopoxvirus: mCherry Reporter Primary qHTS | Vaccinia virus mCherry reporter infection, fluorescence | Potency, µM (top dose mostly 36.5 µM), actives largely listed as inhibitors | actives 0.63% (n = 310,000) | AID 720579, 2013; calls by dose curve; tested in A549 cells; further: nearly all actives have a fitted effect of over 35% in size
Marburg entry inh: qHTS for inhibitors of binding or entry into cells for Marburg Virus | actives 1.8% (n = 300,000) | Marburg virus pseudotyped entry inhibition, cell reporter | Potency, µM (top dose mostly 37.8 µM), actives largely listed as inhibitors; calls by dose curve; tested in HEK293 cells
HCMV inh: qHTS Assay for inhibitors of the human cytomegalovirus (HCMV); HFF cells, HCMV-luciferase reporter, 72 h; hits give low values; activity change, negative = inhibition, % at 57.5 µM; actives 4.5% (n = 410,000); AID 1259415, 2018; in the data active means activity change below about -60%; inconclusive means no clear call, values can overlap the other calls; inactive means above about -39%
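Cell-based, HFFs, 1000 cells/well, 16 h 37C; cpds in DMSO + HCMV-luc, MOI 1 PFU/cell; 72 h 37C; OneGlo luminescence after 5 min RT; norm. to buffer vs Salinomycin 10uM.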
Vaccinia Venus: qHTS for Stage-Specific Inhibitors of Vaccinia Orthopoxvirus: Venus Reporter Primary qHTS. Potency, µM (top dose mostly 36.5 µM), hits mostly inhibitors. actives 0.46% (n = 330,000). Vaccinia virus Venus reporter expression, fluorescence. AID 720580, 2013; calls by dose curve; tested in A549 cells; further: nearly all actives have a fitted effect of over 30% in size
Each line names hits and unclear results; the compound was inactive in the other large screens; ! = not confirmed by another sample. Only some compounds are listed: those with a hit (about 6.5% of all), similar ones and a draw of the others.

CC(C)Sc1nc(-c2ccccc2)cc(=O)[nH]1	none (no result: VACV mCherry inh, Vaccinia Venus)
OC1c2cc(Cl)cc(Cl)c2N=C2CCCN21 (centres undefined)	none (no result: LASV entry inh, Marburg entry inh)
Cc1cccc(COCC(Cc2ccccc2)N2CCN(C(=O)c3cccc(C)c3)CCC2=O)c1 (centres undefined)	LASV entry inh 7.31µM
CCOC(=O)C(C(=O)OCC)C(Nc1ccc(Br)cc1)c1ccccc1 (centres undefined)	FMDV antiviral 12.6µM (no result: VACV mCherry inh, Vaccinia Venus)
CC(=O)C1=C(C)NC(SCC(=O)c2ccc(Cl)cc2)=C(C#N)C1c1ccco1 (centres undefined)	Marburg entry inh inconclusive
CCCOc1ccc(CN(C(=O)c2nc(SC(C)C)ncc2Cl)C2CCS(=O)(=O)C2)cc1 (centres undefined)	LASV entry inh inconclusive, HCMV inh -62.9
COc1ccccc1-c1noc(-c2ccc(N3CCOCC3)c([N+](=O)[O-])c2)n1	none
CCCCn1c(O)c(/C(CC)=N/N2CCCCC2c2cccnc2)c(=O)[nH]c1=S (centres undefined)	LASV entry inh inconclusive, Marburg entry inh inconclusive, HCMV inh -63
O=C(O)c1ccc2c(ccc3nn(-c4ccc(/C=C/c5ccc(-n6nc7ccc8cc(C(=O)O)ccc8c7n6)cc5[S+](=O)([O-])[O-])c([S+](=O)([O-])[O-])c4)nc32)c1	none (no result: FMDV antiviral, LASV entry inh, Marburg entry inh, HCMV inh)
CC(C)CN(CCCNC(=O)c1cc(-c2ccc(Br)s2)nc2ccccc12)CC(C)C	LASV entry inh inconclusive
CC(C)(C)NC[C@H](O)c1ccccc1Cl	none (no result: FMDV antiviral, LASV entry inh, VACV mCherry inh, HCMV inh, Vaccinia Venus)
O=C(c1ccoc1)N1CCN(c2cc(-c3ccncc3)nc3cc(-c4cccc(Cl)c4)nn23)CC1	FMDV antiviral inconclusive (no result: LASV entry inh, Marburg entry inh)
CCN1C(C(=O)c2ccccc2)=C(OC(=O)COc2ccc(C)cc2)c2ccccc2S1(=O)=O	VACV mCherry inh inconclusive, Marburg entry inh inconclusive, Vaccinia Venus inconclusive
Cc1ccc2c(CN3CCN(c4ccccc4)CC3)cc(=O)oc2c1	LASV entry inh inconclusive (no result: Marburg entry inh)
CCc1ccc(C(=O)c2cn(Cc3ccccc3)c3cc(OC)c(OC)cc3c2=O)cc1	Marburg entry inh inconclusive, HCMV inh -64.9
COc1ccc(/C=N/NC(=O)c2cc(OC)c(OC)c(OC)c2)cc1CN1CCc2cc(OC)c(OC)cc2C1C (centres undefined)	Marburg entry inh 14.1µM
O=C(CN1CCN(S(=O)(=O)c2ccccc2)CC1)Nc1ccc([N+](=O)[O-])cc1	HCMV inh -68.5
C#CCn1c(O)c(N=NC(=O)C(O)c2ccccc2)c2ccccc21 (centres undefined)	VACV mCherry inh 13µM, Vaccinia Venus inconclusive
C/C(CC(=O)Nc1ccccn1)=N\NC(=O)c1ccc2ccccc2c1	none
O=C(C[n+]1c(Cl)cc(Cl)c2ccccc21)c1ccccc1	none (no result: FMDV antiviral, LASV entry inh, Marburg entry inh, HCMV inh)
O=[N+]([O-])c1ccc(-c2ccc(/C=N/Nc3nc(NCc4ccccc4)nc(N4CCOCC4)n3)o2)cc1	Marburg entry inh 10µM, HCMV inh -88.1
COc1ccc2cc3cc(C(=O)NCCc4ccc(OC)c(OC)c4)oc3nc2c1	FMDV antiviral 8.91µM, LASV entry inh inconclusive, Marburg entry inh inconclusive, Vaccinia Venus inconclusive
CCOc1ccc(NC(=O)CN(C)C(=O)c2cn(-c3ccc(F)cc3)nc2-c2cccc(OC)c2)cc1OCC	LASV entry inh inconclusive, Marburg entry inh inconclusive, Vaccinia Venus inconclusive
CCOc1ccccc1-n1c(=S)sc2c(=O)n(-c3ccc(C)cc3)c(=S)[nH]c21	LASV entry inh inconclusive, Marburg entry inh inconclusive
Cc1cccc(N2CCN(C(=O)C3CCN(S(=O)(=O)c4cccs4)CC3)CC2)c1C	LASV entry inh inconclusive, VACV mCherry inh inconclusive
COc1ccc(N(CC(=O)NCCSc2ccccn2)S(C)(=O)=O)cc1	none (no result: VACV mCherry inh, Vaccinia Venus)
COc1ccc([N+](=O)[O-])cc1NC(=O)COC(=O)c1ccccc1C(=O)c1ccccc1	LASV entry inh inconclusive, Marburg entry inh inconclusive, HCMV inh inconclusive
CCOc1ccc(NC(=O)c2cc(OC)nc3ccccc23)cc1	LASV entry inh inconclusive, HCMV inh -64
CCNc1nc(N)nc(-c2cc(Cl)ccc2O)n1	LASV entry inh inconclusive, VACV mCherry inh 10µM, Marburg entry inh inconclusive, Vaccinia Venus 10µM (no result: HCMV inh)
CCC(C)n1c(NC(=O)c2ccccc2)c(C#N)c2nc3ccccc3nc21 (centres undefined)	FMDV antiviral 11.2µM, LASV entry inh inconclusive, Marburg entry inh inconclusive, Vaccinia Venus inconclusive (no result: VACV mCherry inh)
Cc1cc(-c2ccc(C)c(S(=O)(=O)NCCc3ccc(S(N)(=O)=O)cc3)c2)on1	HCMV inh -63.9! (no result: Marburg entry inh)
CN1C(=O)C(c2nnc(Nc3cccc4ccccc34)s2)C2CC1(C)Oc1ccccc12 (centres undefined)	LASV entry inh inconclusive, Marburg entry inh inconclusive
N#Cc1nc(NCC(F)F)nc(Nc2cc(F)cc(F)c2)n1	FMDV antiviral 11.2µM (no result: LASV entry inh, VACV mCherry inh, Marburg entry inh, Vaccinia Venus)
Cc1ccc2nc(/C(C#N)=C\c3ccc(N4CCCCC4)c([N+](=O)[O-])c3)[nH]c2c1	LASV entry inh inconclusive, VACV mCherry inh inconclusive, Marburg entry inh inconclusive, HCMV inh -61.5 (no result: FMDV antiviral)
C=C(C)C1(O)OC(=O)C=C1OC (centres undefined)	none (no result: LASV entry inh, Marburg entry inh)
Cc1ccc(CNC(=O)CCc2cn(Cc3ccc(C)cc3)c3ccccc23)cc1	none (no result: Marburg entry inh)
O=C(C=Cc1cccnc1)c1ccccc1	FMDV antiviral 32µM, LASV entry inh inconclusive, Marburg entry inh 13µM
COCCN(C(=O)c1csnn1)C(C(=O)NC1CCCCC1)c1ccccc1 (centres undefined)	none
CSc1ncccc1C(=O)Nc1ccccc1N1CCOCC1	none
O=C(N/N=C/c1ccc(O)cc1O)c1ccc(CN2C(=O)c3cccc4cccc2c34)cc1	LASV entry inh 5.17µM, VACV mCherry inh 2.51µM, Marburg entry inh 3.16µM, HCMV inh -101.4, Vaccinia Venus inconclusive
O=C1C(=C(I)I)c2ccccc2-c2ccccc21	FMDV antiviral 18µM, LASV entry inh inconclusive, VACV mCherry inh inconclusive, Marburg entry inh inconclusive, HCMV inh -100, Vaccinia Venus inconclusive
Cc1cccnc1NC(=S)NC(=O)/C=C/c1ccccc1	Marburg entry inh inconclusive
CCc1nnc(NS(=O)(=O)c2ccc(NC(=O)c3ccccc3OC)cc2)s1	HCMV inh active (no result: LASV entry inh, VACV mCherry inh, Marburg entry inh, Vaccinia Venus)
COCCN(C(=O)c1csnn1)C(C(=O)NC1CCCCC1)c1ccc(Cl)cc1 (centres undefined)	LASV entry inh inconclusive, Marburg entry inh inconclusive, HCMV inh -99.2
Cc1ccccc1NC(=O)/C=C/c1ccc([N+](=O)[O-])s1	FMDV antiviral 10µM, LASV entry inh inconclusive, Marburg entry inh inconclusive (no result: HCMV inh)
Cc1ccc(CNC(=O)C(NS(=O)(=O)c2ccc3nc(C)sc3c2)C(C)C)cc1 (centres undefined)	none (no result: LASV entry inh, Marburg entry inh)
C/C(=C\c1ccccc1F)C(=O)c1c(C)cc(C)[nH]c1=O	none
COc1cc2c(=O)c(C(=O)c3ccc(C)c(C)c3)cn(Cc3ccccc3)c2cc1OC	none
COC(=O)C1=C(C)N(Cc2ccccc2)C(=O)NC1c1cccc(F)c1 (centres undefined)	none (no result: FMDV antiviral, LASV entry inh, VACV mCherry inh, HCMV inh, Vaccinia Venus)
Cc1ccc(Cn2ccnc2SCC(=O)NC2CCCC2)cc1	none

From PubChem BioAssay
